High-throughput results as filed in PubChem BioAssay.
Only some compounds are listed: those with a hit (about 4% of all), similar ones and a draw of the others.
PK Bst = alters activity of Bacillus stearothermophilus pyruvate kinase; purified pyruvate kinase, luminescence ATP production; ribose 5-phosphate activator present at AC10; Potency, µM; hit rate 1.2% among 51,000; AID 361; in the data active = potency below about 11 µM; inconclusive = mostly about 12 µM to 25 µM;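 the screen sought inhibitors and activators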
HEK293 cAMP cs = counter-screen for TSHR agonists: cAMP increase in parental HEK293; parental HEK293 CNG cAMP sensor, membrane potential fluorescence; Potency, µM (highest dose often 57.1 µM), actives largely listed as activators; hit rate 2.5% among 73,000; AID 938; active = well fitted activation curve with a large enough effect; inconclusive = small, poorly fitted or top-dose-only effect; inactive = no such curve, though single readings can be large or run the other way; note: nearly all actives have a fitted effect of over 55% in size
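Parental HEK 293 cells stably expressing a modified CNG channel (no TSHR) report cAMP rise as membrane depolarization. Membrane potential dye with 100 uM RO 20-1724 was loaded for 60 min at room temperature, then compound added for 30 min; fluorescence read at 590 nm.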
TSHR agonist = agonists of human thyroid stimulating hormone receptor | P16473 | HEK293-CNG-TSHR cells (CNG channel as cAMP sensor), membrane potential dye, cAMP | Potency, µM (titrated, usually from 57.1 µM), most hits filed as activators | hit rate 0.48% among 73,000 | AID 926; active = well fitted activation curve with a large enough effect in the main read-out, with a control signal flat, not every such curve was filed as active; inconclusive = small, poorly fitted or top-dose-only effect, or a change in a side signal; inactive = no such curve, though single readings can be large or run the other way; reference of the percent scale not stated here;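 note: the control signal comes from parental cells without the receptor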
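HEK 293 cells stably expressing TSHR and a cAMP-gated CNG channel; parental CNG-only cells as counterscreen. Cells preloaded 60 min with membrane potential dye plus 100 uM RO 20-1724, then compound 30 min; fluorescence read at 590 nm.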
GBA activity = modulators of human glucocerebrosidase; P04062; purified enzyme, resorufin glucoside fluorescence (screen aimed at inhibitors), 20 min; Potency, µM; hit rate 1.1% among 48,000; AID 360; in the data active = potency below about 15 µM; inconclusive = mostly about 16 µM to 33 µM;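 note: the screen sought inhibitors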
Target sequence (P04062 whole entry, looked up): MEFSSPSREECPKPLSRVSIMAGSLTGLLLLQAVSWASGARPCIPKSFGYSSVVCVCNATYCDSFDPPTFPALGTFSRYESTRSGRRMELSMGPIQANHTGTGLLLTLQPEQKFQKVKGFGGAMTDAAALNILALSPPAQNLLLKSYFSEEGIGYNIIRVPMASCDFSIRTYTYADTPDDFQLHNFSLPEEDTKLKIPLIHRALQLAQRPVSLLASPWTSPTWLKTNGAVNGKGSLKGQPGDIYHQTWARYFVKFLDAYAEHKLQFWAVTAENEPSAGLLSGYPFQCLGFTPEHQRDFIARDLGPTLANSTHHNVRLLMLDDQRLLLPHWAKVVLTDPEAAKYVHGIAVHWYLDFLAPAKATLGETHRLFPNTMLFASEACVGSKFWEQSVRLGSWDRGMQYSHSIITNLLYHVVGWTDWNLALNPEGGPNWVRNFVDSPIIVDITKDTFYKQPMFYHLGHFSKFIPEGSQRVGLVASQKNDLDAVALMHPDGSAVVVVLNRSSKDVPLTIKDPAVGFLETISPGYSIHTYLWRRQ
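Normal human glucocerebrosidase (0.2 nM final) was assayed with resorufin β-D-glucopyranoside (30 uM final) in 50mM citric acid/KH2PO4, 10mM sodium taurocholate, 0.01% tween-20, pH 5.9. Compounds were titrated; fluorescence (Ex 548, Em 600) read after 20 min at RT.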
Hits are given with their value; i = inactive; ? = inconclusive; nt = not tested or not shown; [ ] = dose if it differs, or a comment.

SMILES	PK Bst	HEK293 cAMP cs	TSHR agonist	GBA activity
COC(=O)c1ccccc1NC(=O)CSc1nnc(COc2cccc(OC)c2)n1C	i	13µM	?	i
CCCCc1c(C)c2ccc(OCC(C)=O)cc2oc1=O	i	nt	nt	nt
CN1C(=O)Cn2c1nc1ccccc12	i	20µM	?	i
O=S(O)O.O=S(O)O.[Co].[NH2-].[NH2-].[NH2-].[NH2-]	nt	i[11.4 µM]	i[11.4 µM]	nt
O=C(c1cc(-c2ccccc2O)on1)N1CCc2ccccc2C1	nt	i	i	nt
c1coc(CNc2nc(N3CCCCC3)nc3ccccc23)c1	i	?	?	9.6
CCC12CN3CC(CC)(CN(C1)C3c1ccc(OC(C)C)cc1)C2=O (stereo unspecified)	i	i	i	4.3
CCc1nnc(NC(=O)c2ccc(S(=O)(=O)N3CCCCC3C)cc2)s1 (stereo unspecified)	i	i	i	i
CC(=O)N1CCN(c2ccc(Oc3nc(-c4ccccc4)nc4ccccc34)cc2)CC1	i	i	25µM	i
N#Cc1ccccc1-c1ccc2ncnc(NCc3cccs3)c2c1	nt	16µM	?	nt
O=c1cc(CF)[nH]c(=S)[nH]1	nt	i[11.4 µM]	i[11.4 µM]	nt
CCCN1Cc2cccc(C(=O)Nc3ccc4c(c3)OCO4)c2C1=O	nt	?	?	i
CCOC(=O)N1CCN(C(=O)c2cc(-c3ccc(OCC)cc3)nc3ccccc23)CC1	1.1	i	i	i
COc1cc(/C=C/c2ccccc2)oc(=O)c1	nt	i	i	nt
NC(=O)C1CCN(c2nc(-c3ccccc3)nc3c2oc2ccccc23)CC1	i	i	nt	8.3
Cc1ccccc1OCc1nc2ccccc2c(=O)n1/N=C/c1ccco1	i	16µM	?	i
Cc1cc(N2CCN(c3ccccn3)CC2)n2c(nc3ccccc32)c1C#N	i	2µM	?	i
Clc1ccc(CSCc2ccc(Cl)cc2Cl)c(Cl)c1	nt	i[11.4 µM]	i[11.4 µM]	nt
COc1cccc(-c2cncnc2NCc2ccc(OC)cc2OC)c1	nt	16µM	?	nt
CCc1nc(SCC(=O)NCc2ccco2)c2c3c(sc2n1)CCCC3	i	5µM	?	i
COC(=O)C/C=C\[C@@H](C)[C@@H](/C=N\O[C@@H](C)c1cc(-c2c(C)cc(C)cc2C)no1)OC	nt	i[11.4 µM]	nt	nt
CCOc1ccccc1CN1C(=O)NC(C)(c2ccccc2)C1=O (stereo unspecified)	i	i	nt	i
Cc1ccc(-c2nnn(CC(=O)N(Cc3ccco3)C(C(=O)NC(C)(C)C)c3cccs3)n2)o1 (stereo unspecified)	i	20µM	?	i
COc1ccc(-c2nnc(-c3ccc(N(C)C)cc3)o2)cc1	i	i	i	i
Cc1nnc(SCC2=C(C(=O)O)N3C(=O)[C@@H](NC(=O)Cn4cnnn4)[C@@H]3SC2)s1	nt	i	i	nt
SMILES	PK Bst	HEK293 cAMP cs	TSHR agonist	GBA activity
N[C@@H](Cc1c[nH]c2ccc([N+](=O)[O-])cc12)C(=O)O	nt	i[11.4 µM]	i[11.4 µM]	nt
O=c1c2cccc3c2c(nn1CN1CCOCC1)-c1ccccc1-3	2.9	i	i	i
O=C(COc1ccc(S(=O)(=O)NC2CCCCC2)cc1Cl)NCC1CCCO1 (stereo unspecified)	i	i	i	14
C[C@H](CO)NC(=O)[C@@H]1C[C@H]1[C@@H](NP(=O)(c1ccccc1)c1ccccc1)c1ccccc1	nt	16µM	?	nt
Cc1ccc(-c2nnn(CC(=O)N(Cc3cccs3)C(C(=O)NC(C)(C)C)c3ccco3)n2)o1 (stereo unspecified)	i	1µM	?	nt
CCn1c(SCC(=O)Nc2cccc(NC(C)=O)c2)nnc1C(C)C	i	i	i	i
CC(C)(C)OC(=O)C1=NOC2(C=CC(=O)C=C2)C1	nt	i[11.4 µM]	i[11.4 µM]	nt
COC(=O)c1ccc(C(NC(=O)OCc2ccccc2)/C(F)=C/[C@@H](C)C(=O)Nc2ccc(OC)cc2)cc1 (stereo partly specified)	nt	i	i	nt
CCCCC#Cc1nc(NC)c2ncn([C@@H]3O[C@@H](CO)[C@H](O)[C@H]3O)c2n1	nt	i	i	nt
NC[C@H]1O[C@H](n2cnc3c(N)ncnc32)C[C@@H]1O	nt	i[11.4 µM]	i[11.4 µM]	nt
CC1CN(C(=O)c2cccs2)CCN1C(=O)c1cccs1 (stereo unspecified)	i	32µM	?	i
C=C[C@@]1(C)CC(=O)[C@@]2(O)[C@@]3(C)[C@@H](O)CCC(C)(C)[C@@H]3[C@H](O)[C@H](OC(C)=O)[C@@]2(C)O1	nt	0.079µM	?	nt
C=CCOc1ccc(C2N3CC4(C)CN2CC(CCC)(C3)C4=O)cc1 (stereo unspecified)	i	?	?	4.8
CC(Cc1ccccc1)C(=O)NCCc1c[nH]c2ccccc12 (stereo unspecified)	nt	13µM	?	nt
O=S(=O)(c1ccc(F)c2ccccc12)N1CCCCC1	2.9	32µM	?	i
CCc1ccccc1NC(=O)c1cc2sccc2n1C	nt	32µM	?	nt
CCc1ccccc1O	nt	i	i	nt
c1ccc(N2CCN(c3nc(NCc4ccco4)c4ccccc4n3)CC2)cc1	i	nt	nt	nt
c1ccc(-n2cnc3cc(NCc4ccccn4)ccc32)cc1	nt	i	i	i
